The source of these data is ChEMBL document CHEMBL1961873, “Compounds: GSK PKIS; Assays: Nanosyn kinase panel” (2012).

Test [1] deals with Sphingosine kinase 1 (Homo sapiens) (UniProt Q9NYA1). The settings on record: at 1 µM.
The target in test [2] is T1, Sphingosine kinase 2 (Homo sapiens) (UniProt Q9NRA0).
T1 sequence (whole entry): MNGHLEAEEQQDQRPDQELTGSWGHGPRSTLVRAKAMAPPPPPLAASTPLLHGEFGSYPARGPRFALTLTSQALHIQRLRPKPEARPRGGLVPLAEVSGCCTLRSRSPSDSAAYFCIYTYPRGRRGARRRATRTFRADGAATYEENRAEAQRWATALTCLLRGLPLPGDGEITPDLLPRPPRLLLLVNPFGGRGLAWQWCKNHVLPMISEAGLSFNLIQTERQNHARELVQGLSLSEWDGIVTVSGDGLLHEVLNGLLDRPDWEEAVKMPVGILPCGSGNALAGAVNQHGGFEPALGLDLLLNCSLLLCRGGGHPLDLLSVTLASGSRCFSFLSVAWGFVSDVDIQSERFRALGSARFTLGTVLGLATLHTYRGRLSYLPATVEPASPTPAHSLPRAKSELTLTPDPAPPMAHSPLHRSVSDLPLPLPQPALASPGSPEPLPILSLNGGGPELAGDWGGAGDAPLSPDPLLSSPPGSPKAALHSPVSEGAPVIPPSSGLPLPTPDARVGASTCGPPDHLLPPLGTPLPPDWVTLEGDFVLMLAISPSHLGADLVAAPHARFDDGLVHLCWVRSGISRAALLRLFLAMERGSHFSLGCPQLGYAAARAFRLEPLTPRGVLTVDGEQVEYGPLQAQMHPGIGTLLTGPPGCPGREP
The settings on record: at 0.1 µM.

The target of test [3] is T1, Sphingosine kinase 2 (Homo sapiens). The settings on record: at 1 µM.
Test [4] addresses Casein kinase II subunit alpha (Homo sapiens) (UniProt P68400). The settings on record: at 0.1 µM.
Test [5] has the same target. The conditions noted are these: at 1 µM.
In test [6] the target is T2, Inhibitor of nuclear factor kappa-B kinase subunit alpha (Homo sapiens) (UniProt O15111).
T2 sequence (whole entry): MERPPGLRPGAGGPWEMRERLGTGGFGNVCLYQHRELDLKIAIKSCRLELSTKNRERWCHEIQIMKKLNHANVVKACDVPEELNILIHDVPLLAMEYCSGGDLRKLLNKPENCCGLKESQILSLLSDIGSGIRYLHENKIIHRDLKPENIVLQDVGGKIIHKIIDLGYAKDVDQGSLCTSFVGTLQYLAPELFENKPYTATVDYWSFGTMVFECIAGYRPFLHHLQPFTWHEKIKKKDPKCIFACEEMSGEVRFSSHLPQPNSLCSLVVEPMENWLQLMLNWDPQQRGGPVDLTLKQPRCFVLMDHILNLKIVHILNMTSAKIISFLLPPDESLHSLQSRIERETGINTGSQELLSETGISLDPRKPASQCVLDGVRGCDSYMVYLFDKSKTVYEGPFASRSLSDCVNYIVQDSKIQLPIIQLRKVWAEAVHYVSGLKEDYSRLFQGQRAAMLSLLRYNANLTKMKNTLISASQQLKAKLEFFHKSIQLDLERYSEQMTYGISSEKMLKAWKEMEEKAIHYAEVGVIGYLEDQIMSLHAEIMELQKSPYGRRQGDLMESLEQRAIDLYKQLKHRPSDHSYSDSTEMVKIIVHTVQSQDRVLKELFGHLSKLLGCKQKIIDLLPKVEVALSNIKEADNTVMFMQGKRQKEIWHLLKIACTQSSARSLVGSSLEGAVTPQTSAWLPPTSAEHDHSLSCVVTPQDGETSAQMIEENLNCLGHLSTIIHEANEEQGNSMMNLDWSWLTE
The settings on record: at 0.1 µM.

In test [7] the target is T2, Inhibitor of nuclear factor kappa-B kinase subunit alpha (Homo sapiens). The settings on record: at 1 µM.
Test [8] addresses T3, Inhibitor of nuclear factor kappa-B kinase subunit beta (Homo sapiens) (UniProt O14920).
T3 sequence (whole entry): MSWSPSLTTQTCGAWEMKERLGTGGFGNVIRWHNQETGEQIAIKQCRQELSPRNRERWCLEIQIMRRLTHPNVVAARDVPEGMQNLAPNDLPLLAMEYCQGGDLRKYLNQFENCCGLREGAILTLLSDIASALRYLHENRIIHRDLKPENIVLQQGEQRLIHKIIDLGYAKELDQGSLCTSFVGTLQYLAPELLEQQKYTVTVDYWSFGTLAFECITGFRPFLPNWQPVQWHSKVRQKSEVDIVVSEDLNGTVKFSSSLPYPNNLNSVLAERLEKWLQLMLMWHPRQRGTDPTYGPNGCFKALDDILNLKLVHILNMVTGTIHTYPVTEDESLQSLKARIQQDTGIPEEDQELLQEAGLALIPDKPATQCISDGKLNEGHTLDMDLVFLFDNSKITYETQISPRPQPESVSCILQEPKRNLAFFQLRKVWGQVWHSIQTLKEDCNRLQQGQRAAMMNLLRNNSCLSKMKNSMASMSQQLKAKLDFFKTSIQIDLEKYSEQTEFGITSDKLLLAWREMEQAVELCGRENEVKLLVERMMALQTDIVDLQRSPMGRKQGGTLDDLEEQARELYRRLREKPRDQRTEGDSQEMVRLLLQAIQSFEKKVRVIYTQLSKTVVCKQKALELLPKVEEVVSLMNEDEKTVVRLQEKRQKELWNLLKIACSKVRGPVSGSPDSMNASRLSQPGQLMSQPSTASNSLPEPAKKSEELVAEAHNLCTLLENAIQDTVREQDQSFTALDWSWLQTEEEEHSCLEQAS
The settings on record: at 0.1 µM.

For test [9], the target named is T3, Inhibitor of nuclear factor kappa-B kinase subunit beta (Homo sapiens). The conditions noted are these: at 1 µM.
In test [10] the target is T4, Inhibitor of nuclear factor kappa-B kinase subunit epsilon (Homo sapiens) (UniProt Q14164).
T4 sequence (whole entry): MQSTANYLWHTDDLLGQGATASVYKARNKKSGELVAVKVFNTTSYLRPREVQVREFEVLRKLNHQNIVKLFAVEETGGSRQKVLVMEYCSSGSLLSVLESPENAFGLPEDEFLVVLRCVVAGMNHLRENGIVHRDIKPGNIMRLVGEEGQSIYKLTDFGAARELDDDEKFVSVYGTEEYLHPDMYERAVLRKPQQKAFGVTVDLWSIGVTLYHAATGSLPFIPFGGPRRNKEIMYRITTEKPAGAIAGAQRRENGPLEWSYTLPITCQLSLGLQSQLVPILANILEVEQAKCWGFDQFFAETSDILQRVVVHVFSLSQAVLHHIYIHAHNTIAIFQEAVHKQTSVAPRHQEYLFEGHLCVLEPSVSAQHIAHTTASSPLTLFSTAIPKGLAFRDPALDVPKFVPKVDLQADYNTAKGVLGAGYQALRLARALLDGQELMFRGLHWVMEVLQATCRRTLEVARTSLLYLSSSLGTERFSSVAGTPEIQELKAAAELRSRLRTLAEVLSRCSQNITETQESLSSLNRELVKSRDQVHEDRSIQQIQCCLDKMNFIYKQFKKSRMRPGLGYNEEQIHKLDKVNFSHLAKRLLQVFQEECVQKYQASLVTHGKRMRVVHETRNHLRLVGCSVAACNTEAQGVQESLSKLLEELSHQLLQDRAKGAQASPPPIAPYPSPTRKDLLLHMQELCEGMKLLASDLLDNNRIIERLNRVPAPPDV
The conditions noted are these: at 0.1 µM.

The target in test [11] is T4, Inhibitor of nuclear factor kappa-B kinase subunit epsilon (Homo sapiens). The settings on record: at 1 µM.
In test [12] the target is T5, Serine/threonine-protein kinase Nek1 (Homo sapiens) (UniProt Q96PY6).
T5 sequence (whole entry): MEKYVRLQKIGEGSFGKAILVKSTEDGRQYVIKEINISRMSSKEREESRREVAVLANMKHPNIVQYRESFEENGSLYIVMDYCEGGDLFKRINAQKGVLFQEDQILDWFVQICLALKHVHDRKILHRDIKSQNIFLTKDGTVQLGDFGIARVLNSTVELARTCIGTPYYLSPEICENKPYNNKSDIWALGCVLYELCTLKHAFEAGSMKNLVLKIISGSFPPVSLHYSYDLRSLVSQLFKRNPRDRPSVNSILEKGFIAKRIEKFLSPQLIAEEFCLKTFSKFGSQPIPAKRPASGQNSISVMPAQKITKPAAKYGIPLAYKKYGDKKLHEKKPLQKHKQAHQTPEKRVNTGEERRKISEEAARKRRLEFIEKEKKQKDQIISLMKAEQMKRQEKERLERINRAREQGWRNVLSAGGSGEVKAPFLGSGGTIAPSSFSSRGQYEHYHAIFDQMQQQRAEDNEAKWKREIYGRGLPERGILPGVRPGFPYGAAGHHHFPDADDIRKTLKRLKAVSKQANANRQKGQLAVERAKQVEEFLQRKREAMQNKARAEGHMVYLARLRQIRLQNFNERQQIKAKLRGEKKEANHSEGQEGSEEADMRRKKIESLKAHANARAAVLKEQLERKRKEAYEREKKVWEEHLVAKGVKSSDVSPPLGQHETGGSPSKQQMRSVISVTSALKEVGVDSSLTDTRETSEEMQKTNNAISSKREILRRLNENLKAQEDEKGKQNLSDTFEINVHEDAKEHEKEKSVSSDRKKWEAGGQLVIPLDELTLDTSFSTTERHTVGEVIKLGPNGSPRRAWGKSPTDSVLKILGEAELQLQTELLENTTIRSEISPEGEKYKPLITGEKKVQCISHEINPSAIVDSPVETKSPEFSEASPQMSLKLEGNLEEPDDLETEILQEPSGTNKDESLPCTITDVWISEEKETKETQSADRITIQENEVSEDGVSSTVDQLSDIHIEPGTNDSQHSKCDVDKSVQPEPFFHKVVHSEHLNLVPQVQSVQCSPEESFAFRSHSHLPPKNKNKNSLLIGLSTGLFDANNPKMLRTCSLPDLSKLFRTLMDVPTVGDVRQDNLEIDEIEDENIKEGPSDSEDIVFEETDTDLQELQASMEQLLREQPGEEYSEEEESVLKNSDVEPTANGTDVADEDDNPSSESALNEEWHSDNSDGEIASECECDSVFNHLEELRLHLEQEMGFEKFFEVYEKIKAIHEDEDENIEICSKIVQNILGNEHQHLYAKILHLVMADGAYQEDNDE
The conditions noted are these: at 0.1 µM.

In test [13] the target is T5, Serine/threonine-protein kinase Nek1 (Homo sapiens). The conditions noted are these: at 1 µM.
In test [14] the target is T6, Serine/threonine-protein kinase Nek2 (Homo sapiens) (UniProt P51955).
T6 sequence (whole entry): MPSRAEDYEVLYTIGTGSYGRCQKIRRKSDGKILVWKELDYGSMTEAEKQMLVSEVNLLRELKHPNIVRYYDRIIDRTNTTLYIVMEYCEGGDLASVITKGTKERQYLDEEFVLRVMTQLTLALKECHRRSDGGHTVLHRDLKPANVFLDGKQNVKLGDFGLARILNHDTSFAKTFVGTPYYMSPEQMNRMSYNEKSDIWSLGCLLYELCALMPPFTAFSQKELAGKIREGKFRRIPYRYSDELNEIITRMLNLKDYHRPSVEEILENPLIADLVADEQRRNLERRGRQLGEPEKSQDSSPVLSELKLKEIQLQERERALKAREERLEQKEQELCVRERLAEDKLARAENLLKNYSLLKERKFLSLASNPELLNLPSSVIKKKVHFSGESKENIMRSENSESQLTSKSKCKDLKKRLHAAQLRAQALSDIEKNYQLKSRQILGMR
The conditions noted are these: at 0.1 µM.

Test [15] has as its target T6, Serine/threonine-protein kinase Nek2 (Homo sapiens). The conditions noted are these: at 1 µM.
The target of test [16] is Serine/threonine-protein kinase Nek6 (Homo sapiens) (UniProt Q9HC98). The settings on record: at 0.1 µM.
Chain of Serine/threonine-protein kinase Nek6 (Homo sapiens) (Q9HC98 whole entry): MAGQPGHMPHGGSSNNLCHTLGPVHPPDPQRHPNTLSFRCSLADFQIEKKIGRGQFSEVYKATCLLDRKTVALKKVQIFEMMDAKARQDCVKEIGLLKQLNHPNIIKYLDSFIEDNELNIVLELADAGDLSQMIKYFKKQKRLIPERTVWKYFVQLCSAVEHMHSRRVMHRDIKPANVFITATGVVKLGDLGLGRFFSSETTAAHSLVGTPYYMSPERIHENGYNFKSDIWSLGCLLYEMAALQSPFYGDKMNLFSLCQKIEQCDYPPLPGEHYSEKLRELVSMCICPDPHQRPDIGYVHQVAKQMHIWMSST
The target is the same in test [17]. The conditions noted are these: at 1 µM.
Test [18] addresses Serine/threonine-protein kinase Nek7 (Homo sapiens) (UniProt Q8TDX7). The conditions noted are these: at 0.1 µM.
For test [19] the target is unchanged. The settings on record: at 1 µM.
In test [20] the target is T7, Serine/threonine-protein kinase Nek9 (Homo sapiens) (UniProt Q8TD19).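 Also: reported value is the mean percent inhibition of NEK9.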
T7 sequence (whole entry): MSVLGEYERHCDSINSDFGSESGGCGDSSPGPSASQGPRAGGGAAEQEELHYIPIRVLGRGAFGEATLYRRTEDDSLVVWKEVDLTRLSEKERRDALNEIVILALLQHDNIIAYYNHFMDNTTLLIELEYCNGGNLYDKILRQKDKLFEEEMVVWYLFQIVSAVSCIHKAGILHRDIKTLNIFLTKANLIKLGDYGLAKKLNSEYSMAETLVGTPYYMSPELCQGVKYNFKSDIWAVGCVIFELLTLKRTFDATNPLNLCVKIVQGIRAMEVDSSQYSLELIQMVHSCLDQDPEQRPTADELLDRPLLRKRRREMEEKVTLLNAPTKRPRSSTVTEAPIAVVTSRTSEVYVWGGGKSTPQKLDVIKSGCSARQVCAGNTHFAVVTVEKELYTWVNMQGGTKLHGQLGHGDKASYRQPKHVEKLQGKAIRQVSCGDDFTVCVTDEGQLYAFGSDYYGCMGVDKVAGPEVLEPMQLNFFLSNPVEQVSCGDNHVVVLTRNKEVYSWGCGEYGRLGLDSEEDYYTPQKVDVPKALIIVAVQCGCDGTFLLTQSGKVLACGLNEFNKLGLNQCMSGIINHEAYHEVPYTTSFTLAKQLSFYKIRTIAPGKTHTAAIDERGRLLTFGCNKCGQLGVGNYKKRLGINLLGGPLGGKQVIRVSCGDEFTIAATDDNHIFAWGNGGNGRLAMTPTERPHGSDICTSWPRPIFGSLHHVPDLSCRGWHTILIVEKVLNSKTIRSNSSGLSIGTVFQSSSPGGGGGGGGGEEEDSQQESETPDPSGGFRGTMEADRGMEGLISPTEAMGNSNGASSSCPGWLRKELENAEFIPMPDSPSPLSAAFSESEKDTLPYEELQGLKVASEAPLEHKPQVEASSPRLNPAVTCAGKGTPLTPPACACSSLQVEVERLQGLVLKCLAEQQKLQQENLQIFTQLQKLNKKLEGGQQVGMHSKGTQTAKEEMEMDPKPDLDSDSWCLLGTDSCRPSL
The conditions noted are these: at 0.1 µM.

Chain of Casein kinase II subunit alpha (Homo sapiens) (P68400 whole entry, looked up): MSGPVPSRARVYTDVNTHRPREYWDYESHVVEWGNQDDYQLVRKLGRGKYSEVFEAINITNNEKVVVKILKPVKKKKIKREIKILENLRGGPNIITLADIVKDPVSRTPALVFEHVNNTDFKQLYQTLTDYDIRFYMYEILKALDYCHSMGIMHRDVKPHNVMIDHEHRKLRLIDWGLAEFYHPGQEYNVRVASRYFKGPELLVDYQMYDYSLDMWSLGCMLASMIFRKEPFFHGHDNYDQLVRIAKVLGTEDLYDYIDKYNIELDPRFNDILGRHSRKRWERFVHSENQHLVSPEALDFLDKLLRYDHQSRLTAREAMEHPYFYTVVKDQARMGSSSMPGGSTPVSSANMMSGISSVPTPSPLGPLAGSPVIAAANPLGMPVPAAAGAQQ
Chain of Serine/threonine-protein kinase Nek7 (Homo sapiens) (Q8TDX7 whole entry, looked up): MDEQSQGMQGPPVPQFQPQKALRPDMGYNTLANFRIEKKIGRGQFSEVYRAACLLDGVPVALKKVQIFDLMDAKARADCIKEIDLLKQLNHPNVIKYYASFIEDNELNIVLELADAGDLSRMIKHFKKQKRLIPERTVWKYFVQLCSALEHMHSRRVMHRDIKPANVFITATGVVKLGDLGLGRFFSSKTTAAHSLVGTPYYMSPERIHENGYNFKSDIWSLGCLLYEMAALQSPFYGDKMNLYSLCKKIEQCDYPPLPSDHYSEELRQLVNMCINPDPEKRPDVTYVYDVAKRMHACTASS
Chain of Sphingosine kinase 1 (Homo sapiens) (Q9NYA1 whole entry): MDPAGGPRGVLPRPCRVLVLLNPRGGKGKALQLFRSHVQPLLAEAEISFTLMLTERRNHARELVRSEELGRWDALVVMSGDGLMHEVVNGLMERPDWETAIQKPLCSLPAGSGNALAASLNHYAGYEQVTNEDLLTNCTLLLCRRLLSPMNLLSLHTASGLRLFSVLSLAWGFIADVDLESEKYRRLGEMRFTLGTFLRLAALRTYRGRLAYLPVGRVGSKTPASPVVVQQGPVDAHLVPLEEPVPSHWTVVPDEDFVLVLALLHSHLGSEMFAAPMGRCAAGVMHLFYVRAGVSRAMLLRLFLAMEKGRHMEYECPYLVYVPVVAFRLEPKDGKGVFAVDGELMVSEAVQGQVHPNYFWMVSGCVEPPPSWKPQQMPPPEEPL

Usually inhibition stands for the change of the read-out against control, counted positive when it falls. Turning to `N#Cc1c(NC(=O)c2ccc(F)cc2)sc2c1CCCC2`, the inhibition is -1.09% in test [1]; 0.33% in test [2]; 0% in [3]; 0.61% in test [4]; 1.89% in test [5]; 5.73% in [6]. The inhibition in [7] was found to be 4.51%; in test [8] it was 1.94%; in [9], 4.15%; in [10] it was 2.43%; in test [11], 3.72%; in [12], 9.69%. Besides, the inhibition stood at 3.09% in test [13]; 2.18% in [14]; 1.31% in [15]; 2.27% in test [16]; 2.25% in [17]; 2.7% in [18]. In addition, the values for the inhibition in [19] and in test [20] were 2.46% and 3.12%, respectively.
